Sampled rows, rich in hits. Any-hit rate of the full collection: about 4.2%.
GDH-TPI counter-1 – GDH-TPI coupling enzyme inhibitors, primary screen, artefact control for M. tuberculosis FBA inhibitor project, biochemical, absorbance, full deck; AID 588335, 2011; hit rate 1.2% among 360,000; inhibition, % at 4.8 µM; GDH-TPI coupled enzyme counterscreen, NADH absorbance;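 also: 0% = DMSO wells and 100% = wells lacking the enzyme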
FBA Mtb inh – Mtb FBA enzyme inhibitors, primary screen, biochemical, fluorescence, strain H37Rv; Fructose-bisphosphate aldolase (Mycobacterium tuberculosis (strain ATCC 25618 / H37Rv)), …; AID 588726, 2011; inhibition, % at 1 µM; purified M. tuberculosis FBA, fluorescence read-out; hit rate 2.3% among 360,000; in the data active = inhibition above about 27%;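 also: 0% = vehicle and 100% = reference inhibitor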
RecA intein inh – Mtb RecA intein splicing inhibitors, primary screen, biochemical, fluorescence, HTS. inhibition, % (no concentration beside the values). hit rate 0.75% among 290,000. cell-free RecA intein splicing. AID 2221, 2009. Protein RecA (Mycobacterium tuberculosis (strain ATCC 25618 / H37Rv)), P9WHJ3; in the data active = inhibition above about 30%;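 also: 0% = vehicle wells and 100% = reference inhibitor control wells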
CCHF vOTU inh-1 – CCHFV vOTU protease inhibitors, primary screen, biochemical, Pep-AMC substrate, fluorescence; inhibition, % at 11.5 µM; hit rate 0.55% among 370,000; also: 0% = vehicle wells with enzyme and 100% = no enzyme wells
GFP chromo cs – counter-screen: blocks GFP chromophore formation, dose response, counter-screen, biochemical, fluorescence, homogeneous; hit rate 83% among 2,100; cell-free GFP chromophore formation; AID 434968, 2010; EC50, µM; shares compounds with RecA intein inh; call rule not given here
Mtb FBA inh conf – M. tuberculosis aldolase blockers, biochemical, fluorescence, strain H37Rv, confirmation; shares compounds with FBA Mtb inh; purified M. tuberculosis FBA, fluorescence read-out; inhibition, % at 1 µM; hit rate 78% among 5,600; AID 651616, 2012; in the data active = inhibition above about 27%;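 also: 0% = vehicle wells and 100% = reference inhibitor wells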
GDH-TPI counter-2 – GDH-TPI coupling enzyme inhibitors, artefact control for M. tuberculosis FBA inhibitor project, biochemical, fluorescence, high throughput; GDH-TPI coupled enzyme counterscreen; shares compounds with FBA Mtb inh; hit rate 81% among 5,600; inhibition, % at 1 µM; in the data active = inhibition above about 10%
GDH-TPI dose – GDH-TPI coupling enzyme inhibitors, dose response, artefact control for M. tuberculosis FBA inhibitor project, biochemical, fluorescence, IC50; shares compounds with FBA Mtb inh; GDH-TPI coupled enzyme assay, artifact counterscreen; IC50, µM; hit rate 79% among 170; call rule not given here
CCHF vOTU inh-2 – CCHFV vOTU protease inhibitors, confirmation, biochemical, Pep-AMC substrate, fluorescence. shares compounds with CCHF vOTU inh-1. AID 686976, 2013. inhibition, % at 11.5 µM. Recombinant CCHFV vOTU. hit rate 17% among 1,900
* hit, by the source's call; nt = no result given. Rule as the data show it, unless noted: active = inhibition above about 30%; inactive = the rest.

SMILES	GDH-TPI counter-1	FBA Mtb inh	RecA intein inh	CCHF vOTU inh-1	GFP chromo cs	CCHF vOTU inh-2	others
Cc1cc(=O)oc2cc(NC(=O)COc3ccccc3[N+](=O)[O-])ccc12	7	18	nt	5	nt	nt
COc1cc(Cc2nccc3cc(OC)c(OC)cc23)c(S(=O)(=O)O)cc1OC	6	3	42*	71*	>38	-13
COc1ccc(CCN2C(=O)CCC2(C)c2nnnn2Cc2ccccc2)cc1OC (centres undefined)	nt	nt	nt	4	nt	nt
CC(C)n1ncc2c(C(=O)Nc3ccccc3SCC(N)=O)cc(C3CC3)nc21	9	-2	nt	5	nt	nt
CCc1ccc(S(=O)(=O)Nc2ccc(O)c3ccccc23)cc1	-4	5	92*	62*	0.15*	-16
CCOC(=O)C(C(=O)OCC)c1cc(Br)c2noc3c2c1C(=O)c1ccccc1-3	2	4	82*	35*	3.3*	11
Cc1ccc(S(=O)(=O)/N=C2\C=C(Nc3cccc(C(=O)O)c3)C(=O)c3ccccc32)cc1	18	0	95*	105*	0.51*	99*
CC(C)(C)NC(=O)COC(=O)c1ccc(NC(=O)CC#N)cc1	-2	1	7	14	nt	nt
Cn1cc(C[C@H](NC(=O)OC(C)(C)C)C(=O)N[C@@H](CO)Cc2ccccc2)c2ccccc21	0	4	0	1	nt	nt
CC(C)C(Cl)=NOC(=O)Nc1ccc(S(N)(=O)=O)cc1	11	-1	nt	5	nt	nt
Cc1nn(-c2ccccc2)c(Cl)c1/C=N/NC(=O)c1ccc(NS(=O)(=O)c2cccs2)cc1	nt	nt	0	nt	nt	nt
Cc1ccc(S(=O)(=O)/N=C2\C=C(Nc3cccc(C(=O)O)c3)C(=O)c3ccccc32)c(C)c1	19	-7	82*	114*	>38	112*
Cc1ccc(NC2=C(NCCO)C(=O)c3ccccc3C2=O)cc1	18	-1	71*	115*	20*	42*
CC1CCC2(CC1)NC(=O)N(CC(=O)NCCc1ccc(F)cc1)C2=O (centres undefined)	2	3	nt	1	nt	nt
CCCCCCCCCCOC(=O)Cn1c(COc2ccccc2)[n+](C)c2ccccc21	-1	-1	47*	30*	12*	23
CN1CCc2c(C#N)c(N3CCCCC3)nc(N3CCOCC3)c2C1	nt	nt	-3	nt	nt	nt
CC1=NN(c2ccccc2)C(=O)/C1=C/c1cccc(C)c1	10	1	92*	76*	2.3*	-18
Cc1cccn2c(=O)c3cc(C(=O)N4COCC4(C)C)n(Cc4ccccc4)c3nc12	-9	4	-1	-15	nt	nt
CCc1nnc(NC(=O)c2ccc(C)o2)s1	-1	4	0	1	nt	nt
CN(C)CCNc1oc(COc2ccc(Cl)cc2Cl)nc1C#N	3	3	-6	-11	nt	nt
Cc1ccc(NC2=C/C(=N/S(=O)(=O)c3cccs3)c3ccccc3C2=O)cc1	0	0	31*	98*	0.14*	99*
O=C(NC1=C(NC2CCS(=O)(=O)C2)C(=O)c2ccccc2C1=O)c1ccccc1 (centres undefined)	1	-2	84*	71*	1*	69*
COc1cc(/C=C2/C(=O)N(c3cccc(Br)c3)N=C2C)cc(OC)c1O	9	0	87*	92*	4.3*	-26
Cc1noc(C)c1S(=O)(=O)N(C)C[C@H]1Oc2ccc(NS(=O)(=O)c3cn(C)cn3)cc2C(=O)N([C@H](C)CO)C[C@@H]1C	10	10	nt	-3	nt	nt
O=S(=O)(Nc1ccc(O)c2ccccc12)c1ccc(F)cc1	6	-2	94*	81*	0.15*	5
SMILES	GDH-TPI counter-1	FBA Mtb inh	RecA intein inh	CCHF vOTU inh-1	GFP chromo cs	CCHF vOTU inh-2	others
COc1ccc(NC(=O)Nc2ccc(O)c3ccccc23)cc1	nt	nt	67*	82*	4.3*	-17
NC(=O)c1ccc(Nc2nnc(-c3ccc(O)cc3)c3ccccc23)cc1	18	9	1	-3	nt	nt
COc1ccc(C(=O)Nc2ccc(O)c3ccccc23)cc1	8	-1	98*	31*	0.22*	-9
Nc1ccc(O)c(C(=O)O)c1	nt	nt	-25	nt	nt	nt
C=CCn1c(SCC(=O)N(CC)C2CCS(=O)(=O)C2)nc2ccccc2c1=O (centres undefined)	4	-5	0	4	nt	nt
COc1ccc(-c2cc(=O)n(CCC#N)[nH]2)cc1	4	2	97*	62*	2*	-27
O=[N+]([O-])c1ccc2[nH]c(O)c(N=NC(=S)NCC3CCCO3)c2c1 (centres undefined)	14	-2	1	-18	nt	nt
CC(=O)Nc1ccc(N2C(=O)c3cccc(NC(C)=O)c3C2=O)cc1	1	-2	nt	5	nt	nt
CCOC(=O)c1c(NC(=O)c2ccco2)n(C2CCCCC2)c2nc3ccccc3nc12	15	63*	55*	12	21*	nt	Mtb FBA inh conf=14;GDH-TPI counter-2=9;GDH-TPI dose=2.9*
[S-]c1nnc(-c2ccc(Br)cc2)n1-c1ccccc1.[Zn+2]	-6	1	8	2	nt	nt
Cc1ccc2c(c1)c1c(n2CC(O)CN2CCCCCC2)CCCC1 (centres undefined)	1	4	44*	35*	>38	-1
COc1cccc(C(c2c(C)[nH]n(-c3ccccc3)c2=O)c2c(C)[nH]n(-c3ccccc3)c2=O)c1OC	6	2	94*	56*	1.8*	-8
CCOC(=O)c1cccc(NC(=O)c2cc3sccc3n2C)c1	8	-2	11	-4	nt	nt
C=CCn1c(NC(=O)c2ccc(Br)o2)c(S(=O)(=O)c2ccccc2)c2nc3ccccc3nc21	1	50*	46*	3	31*	nt	Mtb FBA inh conf=52*;GDH-TPI counter-2=47*
COc1cccc(C(c2c(C)[nH]n(-c3ccccc3)c2=O)c2c(C)[nH]n(-c3ccccc3)c2=O)c1O	15	0	66*	99*	1.5*	-4
Nc1ccc(N2CCCCC2)c2nonc12	-1	-7	75*	111*	11*	34*

Assay outcomes as filed in PubChem BioAssay.
